DTT redox prof – compounds producing H2O2 with reducing agent – biochemical, NIH compound library profiling, artefact control for MLSCN library redox annotation, primary screen; DTT-dependent redox cycling H2O2, phenol red/HRP absorbance; 100% = 100 µM peroxide control, 0% = buffer; activation, % at 10 µM; 200,000 compounds, 0.03% hits;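 active means activation of at least 50% relative to the plate's high and low controls in the primary single-dose screen; inactive means activation below 50%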;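 further: compound incubated with DTT at 0.8 mM final as the reducing agent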
SUMO HTRF inh – inhibitors of human SUMOylation (UBC9); HTRF SUMOylation assay, SAE1/SAE2 + UBC9, in vitro; P63279; 290,000 compounds, 0.36% hits; inhibition, % at 35 µM; in the data active means inhibition above about 50%, passing the limit was not always enough
p97 inhibitor – inhibitors of human p97 ATPase. P55072. recombinant p97 ATPase, Kinase-Glo ATP luminescence, 3 h. inhibition, % at 8 µM. 220,000 compounds, 0.42% hits; in the data active means inhibition above about 15%;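 further: 0% = DMSO vehicle and 100% = wells lacking enzyme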
PERK inh – blocks human PERK kinase; Q9NZJ5; CHO PERK-DD fusion, SEAP luminescence translation reporter; inhibition, % at 5.6 µM; 220,000 compounds, 0.17% hits; AID 1416;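 active means inhibition above the mean inhibition of all tested compounds plus 3 SD, set separately per screening campaign, cut at about 2.9% in these data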;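 further: PERK kinase domain activated by AP20187 dimerizer at 100 nM; 0% = DMSO with dimerizer and 100% = rapamycin at 8.4 µM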
Target sequence (Q9NZJ5 whole entry, looked up, the tested form may be a part): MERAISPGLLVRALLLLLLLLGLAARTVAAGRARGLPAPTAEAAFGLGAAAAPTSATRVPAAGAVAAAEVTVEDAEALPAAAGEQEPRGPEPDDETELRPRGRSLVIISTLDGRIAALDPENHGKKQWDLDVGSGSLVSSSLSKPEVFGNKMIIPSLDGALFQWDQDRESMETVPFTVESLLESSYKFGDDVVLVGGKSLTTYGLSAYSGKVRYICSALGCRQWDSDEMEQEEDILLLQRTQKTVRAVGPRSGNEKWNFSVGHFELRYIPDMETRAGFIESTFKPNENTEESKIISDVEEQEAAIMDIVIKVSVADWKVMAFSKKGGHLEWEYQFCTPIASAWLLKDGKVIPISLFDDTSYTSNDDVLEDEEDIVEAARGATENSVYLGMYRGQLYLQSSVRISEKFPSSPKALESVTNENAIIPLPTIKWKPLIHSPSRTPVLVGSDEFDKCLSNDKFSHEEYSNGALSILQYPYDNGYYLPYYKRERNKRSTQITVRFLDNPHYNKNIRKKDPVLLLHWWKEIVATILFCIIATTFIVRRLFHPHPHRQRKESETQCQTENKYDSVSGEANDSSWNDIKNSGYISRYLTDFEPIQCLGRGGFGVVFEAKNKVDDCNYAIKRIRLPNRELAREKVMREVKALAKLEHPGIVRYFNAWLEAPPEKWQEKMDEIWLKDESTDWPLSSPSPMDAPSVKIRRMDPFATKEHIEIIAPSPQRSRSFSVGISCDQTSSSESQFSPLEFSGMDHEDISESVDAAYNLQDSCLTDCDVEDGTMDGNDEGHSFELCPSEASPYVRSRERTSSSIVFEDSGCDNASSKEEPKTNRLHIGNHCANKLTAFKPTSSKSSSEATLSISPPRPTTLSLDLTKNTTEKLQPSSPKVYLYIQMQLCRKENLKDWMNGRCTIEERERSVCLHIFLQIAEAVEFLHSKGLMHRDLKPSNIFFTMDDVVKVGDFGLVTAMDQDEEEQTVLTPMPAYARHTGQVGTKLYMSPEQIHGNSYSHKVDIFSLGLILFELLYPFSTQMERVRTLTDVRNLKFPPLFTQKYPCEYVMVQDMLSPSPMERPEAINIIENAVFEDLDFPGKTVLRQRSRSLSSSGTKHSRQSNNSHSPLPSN
Redox H2O2 DR – confirmation of DTT-dependent redox cycling H2O2 generators | shares compounds with DTT redox prof | phenol red-HRP absorbance | EC50, µM | 60 compounds, 40% hits | AID 1234;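 active means EC50 under a set limit for hydrogen peroxide production with the reducing agent DTT present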
p97 inh conf – confirmation of human p97 ATPase inhibitors | shares compounds with p97 inhibitor | recombinant p97 ATPase, Kinase-Glo ATP luminescence | inhibition, % at 8 µM | 760 compounds, 44% hits | AID 1517;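 active means percent inhibition of p97 ATPase above a set limit, the primary screen's mean plus 3 SD, cut at about 15% in these data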;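 further: 0% = DMSO wells and 100% = wells lacking p97 protein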
Active calls of the source: *. Only some compounds are listed: those with a hit (about 0.69% of all), similar ones and a draw of the others.

`CC(C)OC(=O)c1c(N)n(CC2CCCO2)c2nc3ccccc3nc12` (stereo unspecified) gave DTT redox prof -0.5, SUMO HTRF inh 41.8, p97 inhibitor 26.5*, PERK inh -1.0 and p97 inh conf 0.2.
For COC(=O)c1nc(-c2ccc3c(n2)C(=O)C(N)=C(OC)C3=O)c(N)c(-c2ccc(OC)c(OC)c2O)c1C the results were SUMO HTRF inh 49.2, p97 inhibitor 16.9*, PERK inh -0.7 and p97 inh conf 33.6*.
COc1ccc(C(CNC(=O)CCc2ccsc2)N(C)C)cc1 (stereo unspecified) was read as SUMO HTRF inh 12.2.
COc1cc(C(c2c(C)[nH]n(-c3ccccc3)c2=O)c2c(C)[nH]n(-c3ccccc3)c2=O)cc(OC)c1OC was read as DTT redox prof -6.7, p97 inhibitor 20.3*, PERK inh -0.2 and p97 inh conf 7.3.
CCOC(=O)C1=C(N)OC2=C(C(=O)CC(C)(C)C2)C12C(=O)Nc1ccccc12 (stereo unspecified) was read as DTT redox prof -0.5, SUMO HTRF inh 11.1, p97 inhibitor 5.7 and PERK inh 1.3.
Screening COc1ccccc1N1CCN(CCc2ccccc2)CC1 returned SUMO HTRF inh 10.9.
`CCCCCc1nc2ccccc2c(=O)n1-c1ccc(Cl)cc1[N+](=O)[O-]` gave DTT redox prof 1.4, SUMO HTRF inh -28.0, p97 inhibitor -2.1 and PERK inh 0.4.
For OC(c1ccccc1)(c1ccc(Cl)cc1)C1CN2CCC1CC2 (stereo unspecified) the results were SUMO HTRF inh -4.3, p97 inhibitor 16.2*, PERK inh 0.1 and p97 inh conf 9.6.
CN(C)[C@@H]1C(=O)C(C(N)=O)=C(O)[C@@]2(O)C(=O)C3=C(O)c4c(O)ccc(Cl)c4[C@@](C)(O)[C@H]3C[C@@H]12 was read as SUMO HTRF inh 19.9.
For CN(C)[C@@H]1C(=O)C(C(N)=O)=C(O)[C@@]2(O)C(=O)C3=C(O)c4c(O)cccc4[C@@](C)(O)[C@H]3[C@H](O)[C@@H]12 the results were DTT redox prof 2.6, SUMO HTRF inh 46.9, p97 inhibitor 18.6*, PERK inh -0.2 and p97 inh conf 39.7*.
For CCCCn1c(NC(=O)c2ccco2)c(C(=O)OCC)c2nc3ccccc3nc21 the results were DTT redox prof 80.9*, SUMO HTRF inh 102.6, p97 inhibitor 33.3*, PERK inh -0.4, Redox H2O2 DR >50 and p97 inh conf 34.8*.
`Nc1c(C(=O)OC2CCCCC2)c2nc3ccccc3nc2n1CC1CCCO1` (stereo unspecified) gave DTT redox prof 0.6, SUMO HTRF inh 18.6, p97 inhibitor 1.6 and PERK inh -0.7.
Screening CCn1nc(/C=C/c2ccccc2)nc2c(=O)n(C)c(=O)nc1-2 returned DTT redox prof 152.1*, SUMO HTRF inh 98.6*, p97 inhibitor 34.2*, PERK inh 0.2, Redox H2O2 DR >50 and p97 inh conf 37.0*.

Screens deposited in PubChem BioAssay by several laboratories.
